# High-throughput results (PubChem)
# NPR2 activator: GC-B (human) receptor activation; HEK293-GC-B cells, CNP EC30, cGMP TR-FRET; 0% at EC30 CNP, 100% saturating CNP; 370,000 compounds, 0.11% hits; activation, % at 10 µM; AID 1920062;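 active means activation at 10 µM reaching about 35% in either raw or pattern-adjusted values, limit read from the data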
# Myeloid diff MLP: compounds promoting myeloid differentiation. 360,000 compounds, 1% hits. ER-HoxA9 myeloid progenitors, lysozyme-GFP differentiation, flow cytometry. calls only at 10 µM;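 active means normalized GFP-positive differentiation at or above the plate's own cutoff, the solvent-only control mean plus 3 SD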;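 further: cells exposed to compound for four days before flow analysis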
# Exocytosis inh: lytic granule exocytosis inhibition; TALL-104 LAMP-1 surface exposure, flow cytometry; cells stimulated with thapsigargin and PMA; inhibition, % at 10 µM; 360,000 compounds, 0.66% hits; AID 651702;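 active means inhibition above about 55%, limit read from the data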
# NPR1 activator: GC-A (human) enzyme activation | P16066 | HEK293 GC-A cells, cGMP TR-FRET, EC30 ANP; 0% at EC30 ANP, 100% saturating ANP | activation, % at 10 µM | 370,000 compounds, 0.14% hits; in the data active means activation above about 40%
# Exocytosis CP01: lytic granule exocytosis inhibition; shares compounds with Exocytosis inh; TALL-104 cells, LAMP-1 externalization, flow cytometry; stimulated with PMA plus thapsigargin; inhibition, % at 10 µM; 1,500 compounds, 11% hits; in the data active means inhibition above about 60%;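 further: 0% = stimulated vehicle wells and 100% = unstimulated wells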
# The depositor's hits bear a star; i = inactive; ? = inconclusive; / = no result shown; + = active, no number. Most compounds without a hit are left out; they make up all but 1.8% or so of the library.
SMILES,NPR2 activator,Myeloid diff MLP,Exocytosis inh,NPR1 activator,Exocytosis CP01
CCOc1ccc2nc(SC3CC(=O)N(c4ccc(OC)cc4OC)C3=O)sc2c1 (stereo not given),0,i,62*,2,15
CCOc1ccc(N(CC(=O)Nc2ccccc2OC)S(=O)(=O)c2ccccc2)cc1,0,/,65*,-3,-14
OCc1ccccc1OCCCN1CCC(Cc2ccccc2)CC1,0,i,69*,-5,-11
CC(C)CCNC(=O)C1CCN(Cc2cccc(OCc3ccccc3)c2)CC1,12,i,69*,1,-10
Fc1ccc(-c2n[nH]c(=S)n2N=Cc2ccc(OCc3ccccc3)cc2)cc1,-5,/,/,-2,/
N#CC1=C(N)Oc2cc(N)ccc2C1c1ccsc1 (stereo not given),5,i,5,2,/
Cc1cc(N2CCN(c3ccccc3)CC2)nc2ccccc12,-5,i,89*,-2,-4
COC(=O)CCC(=O)N(C)CC1CCCN(CCc2cccc(C(F)(F)F)c2)C1 (stereo not given),-3,i,3,-2,/
Clc1cccc(CN2CCc3c([nH]c4ccccc34)C2)c1,-1,i,58*,-5,-14
OCCCNc1ncnc2oc(-c3ccccc3)c(-c3ccccc3)c12,-7,i,66*,-47,-6
Cc1ccccc1C(=O)N1CCC(C(=O)Nc2cccc(S(=O)(=O)N3CCCCC3)c2)CC1,1,i,1,-2,/
CC(C)n1nccc1N(Cc1ccc(Br)cc1)S(=O)(=O)c1ccccc1,-7,?,90*,-13,11
NC(=O)COC(=O)c1cccc2c1-c1ccccc1C2=O,4,i,8,-5,/
COc1cccc(Sc2nc(-c3ccccc3)ncc2S(C)(=O)=O)c1,-5,i,65*,-16,2
Cc1noc(C)c1S(=O)(=O)N(CC(=O)NC1CCC(C)CC1)c1ccc(C(C)C)cc1 (stereo not given),0,i,72*,-6,-4
Cc1cc(C)cc(N2C(=O)CC(Sc3ccccc3C(=O)O)C2=O)c1 (stereo not given),2,i,84*,-1,-11
CCOc1ccc(Br)cc1S(=O)(=O)Nc1cccc(S(=O)(=O)N2CCOCC2)c1,0,i,97*,0,-14
CC(=O)CCc1oc2ccc(C)cc2c1-c1ccc(C)o1,-2,i,91*,-5,-11
CCc1ccc(S(=O)(=O)Nc2cc(SCC(=O)O)c(O)c3ccccc23)cc1,1,i,67*,-7,-3
CN(C(=O)c1ccc(NC(=O)Cc2cccc(NC(=O)C3CCCN(C(=O)CCc4ccccc4)C3)c2)cc1)C1CC1 (stereo not given),0,i,0,3,/
Cc1ccc2sc(C)cc(=O)c2c1,-1,i,-3,1,/
COC(=O)C1CN(Cc2ccc(OC)cc2)CCS(=O)(=O)N1Cc1ccc(C)cc1 (stereo not given),-3,/,/,-4,/
Cc1cc(C)cc(NC(=O)CSc2nnc(-c3ccncc3)o2)c1,-5,i,-4,-9,/
COc1ccc(CNC(=O)C2CCCN(S(=O)(=O)c3ccc(Br)s3)C2)cc1 (stereo not given),-3,i,69*,3,-14
O=C(NC1CCN(Cc2ccccc2)CC1)C1CCN(S(=O)(=O)c2ccc(Cl)cc2)CC1,-3,i,0,2,/
SMILES,NPR2 activator,Myeloid diff MLP,Exocytosis inh,NPR1 activator,Exocytosis CP01
O=S1(=O)c2ccc(Br)cc2OC[C@@H](c2ccccc2)N1Cc1cn(CCC2OCCO2)nn1,1,/,/,2,/
CCCC/C(C)=N/NC(=O)CN(c1ccc(Br)cc1)S(=O)(=O)c1ccccc1,0,i,1,2,/
CCc1nc2c(OCCOc3ccc(F)cc3)cccn2c1N(C)C(=O)c1ccco1,0,i,19,3,/
CCN(CC)Cc1ccc(NC(=O)c2sc3cc(Cl)ccc3c2Cl)cc1,4,+,81*,5,24
CC(C)CNc1cccc2c1S(=O)(=O)N(Cc1cn(Cc3ccc(F)cc3)nn1)Cc1ccccc1O2,2,/,/,-2,/
Cc1ccc(C)c(Nc2nc3c(S(=O)(=O)c4ccccc4)nnn3c3ccccc23)c1,12,i,-6,17,/
Cc1ccc(-n2c(SCc3cccc(F)c3)nc3sc4c(c3c2=O)CCCC4)cc1,0,/,/,1,/
